Insulin prom inh – TRM-6 insulin promoter activity inhibition | TRM-6 cells (human fetal islet line), insulin promoter-eGFP reporter, imaging; reporter expression induced with tamoxifen | inhibition, % at 2 µM | 130,000 compounds, 0.9% hits | AID 1273;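 active = inhibition above the mean plus 3 SD, with well images judged a real hit on visual review, cut at about 60% in these data, passing the limit was not always enough; inconclusive = inhibition over the cutoff but images rejected on review; inactive = inhibition not above the cutoff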
Lmaj promast – Leishmania major promastigote growth inhibition; AID 1063; inhibition, % at 10 µM; Leishmania major promastigotes, resazurin fluorescence viability; 200,000 compounds, 9% hits; in the data active = inhibition above about 50%;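 also: promastigotes grown with compound for 44 hours at 28 °C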
WT yeast gro inh – growth inhibition of WT yeast, mitochondrial fusion screen | mitochondrial fusion phenotypic screen, WT strain | inhibition, % at 10 µM | 190,000 compounds, 2.1% hits | AID 1362; in the data active = inhibition above about 58%; tested in S. cerevisiae
Insulin prom up – MIN6 insulin promoter up-regulation; 190,000 compounds, 0.3% hits; MIN6 insulin promoter-GFP reporter, high-content imaging; hits give high values; z-score at 5 µM;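 active = z-score above 3 at 5 µM with at least 500 cells counted in the well; inconclusive = wells under 500 cells, flagged as cytotoxic or low count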
Autophagy HCS – alters autophagy in cells. AID 463193. 190,000 compounds, 0.98% hits. calls only at 10 µM (by protocol). MEF GFP-LC3 puncta imaging; test concentration mostly 10 µM;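 active = percentage of spot-positive cells more than 3 SD above its plate mean, without a fluorescence outlier flag or 80% toxicity; inconclusive = no clear call, values can overlap the other calls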
A number is an active result; – = inactive; ? = inconclusive; · = no result given; + = active, no number. This is a sample that favours compounds with a hit; in the whole collection about 11% have one here.

SMILES	Insulin prom inh	Lmaj promast	WT yeast gro inh	Insulin prom up	Autophagy HCS
Cc1nc([N+](=O)[O-])c(C(=O)OCc2ccc(C#N)cc2)n1C	–	–	–	–	–
CCC(NC(=O)c1ccccc1NC(=O)c1ccccc1)C(=O)OC (stereo unspecified)	–	–	77	–	–
C=CCN1C(=O)C(CC(=O)Nc2ccccc2)SC1=Nc1ccc(S(N)(=O)=O)cc1 (stereo unspecified)	–	–	–	–	–
CC1CCN(CCOc2cccc(Br)c2)CC1	–	71.0	–	–	–
O=S1(=O)C[C@H]2NC(=S)N(c3ccccc3)[C@H]2C1	·	–	–	–	–
O=C(NC(c1ccccc1)c1ccccn1)c1cccc([N+](=O)[O-])c1 (stereo unspecified)	–	–	–	–	–
O=P(OC1CCCCC1)(OC1CCCCC1)C(O)c1ccc(Cl)cc1Cl (stereo unspecified)	–	52	–	–	–
CN1CCN(c2nc(-c3cccs3)cs2)CC1	·	–	–	–	–
CCOC(=O)c1sc(NC(=O)/C=C/c2cnn(C)c2C)c(C(=O)OC(C)C)c1C	·	–	59.2	–	–
CCOC(=O)C1CCCN(CCC(=O)Nc2cccc(C)c2)C1 (stereo unspecified)	–	–	–	–	+
COc1ccccc1/C=C/C(=O)Nc1nc(N)n(-c2ccccc2)n1	·	·	·	–	·
Cc1ccc(NC(=O)CCCCCCCCCCC2COCCO2)c(C)c1 (stereo unspecified)	·	–	–	–	–
CC(C)OCCCN1C(=O)c2[nH]nc(-c3ccccc3O)c2C1c1cccc(Cl)c1 (stereo unspecified)	·	70.3	–	–	–
O=C(CSc1nc(-c2ccco2)cc(C(F)(F)F)n1)NCCN1CCOCC1	–	–	–	–	–
Cc1nn(C)c(Cl)c1CN1CCCC(CO)(Cc2cccc(Cl)c2)C1 (stereo unspecified)	–	86.4	·	–	–
O=C1CSC(c2cccc([N+](=O)[O-])c2)N1CCN1CCCCC1 (stereo unspecified)	·	85	–	–	–
O=C(CSc1ncccn1)N/N=C/c1ccccc1[N+](=O)[O-]	–	–	–	–	–
O=c1oc2c(-c3ccc([N+](=O)[O-])cc3)cc(O)cc2s1	·	·	·	–	·
CCOC(=O)CN1CC23C=CC(O2)C(C(=O)Nc2cc(OC)ccc2OC)C3C1=O (stereo unspecified)	·	–	–	4.2	–
CCN1C(=O)/C(=C2/C(=O)N3c4c(cc(OC(C)=O)cc42)C(C)=CC3(C)C)SC1=S	–	78	–	–	–
CN(C)S(=O)(=O)c1ccc(NC(=O)C2CCCN(C(=O)c3ccc(Cl)cc3)C2)cc1 (stereo unspecified)	–	–	–	–	–
Cc1cc(C)cc(NC(=O)NC2CCN(CC(=O)Nc3c(C)cc(C)cc3C)CC2)c1	–	–	·	·	–
O=C(OCC(O)CN1CCCCC1)C12CC3CC(CC(C3)C1)C2 (stereo unspecified)	·	90.8	–	–	–
O=C(NCc1cccnc1)c1ccc([N+](=O)[O-])o1	–	94	–	·	–
CCOc1ccc(C(=O)C(CN2CCOCC2)c2ccccc2)cc1 (stereo unspecified)	–	98.9	–	–	–
SMILES	Insulin prom inh	Lmaj promast	WT yeast gro inh	Insulin prom up	Autophagy HCS
CCc1ccc(OC2=NS(=O)(=O)c3ccccc32)cc1	–	–	–	–	–
Cc1cccnc1Nc1nc(-c2ccc(O)cc2)cs1	–	99	–	–	–
CN1CCN(C2=C(Cl)C(=O)N(Cc3ccccc3)C2=O)CC1	·	96	–	–	–
O=S(=O)(c1cccc(C(F)(F)F)c1)N(CCCN1CCOCC1)Cc1cccs1	·	100	–	–	–
CCC(C(=O)OCC(=O)Nc1c(Cl)cccc1Cl)c1ccccc1 (stereo unspecified)	–	–	–	–	–
COc1ccccc1N/C=C/c1onc(C)c1[N+](=O)[O-]	–	–	–	·	+
Cc1cc(C)n2c(SCc3c(C)noc3C)nnc2n1	80.0	–	–	–	–
COC(=O)c1ccc(/C=N/N2CCN(Cc3ccc(C)cc3C)CC2)cc1	–	84	–	–	–
Cc1ccc(NC(=O)/C(C#N)=C(\N)C(Cl)(Cl)Cl)nc1	–	100	–	–	+
COc1ccc(CC2(CO)CCN(Cc3cnn(-c4ccccc4)c3)CC2)cc1	–	87	–	–	–
CCCCN(C(=O)CSc1nnc(-c2ccccc2OC)n1C)c1c(N)n(Cc2ccccc2)c(=O)[nH]c1=O	–	61	–	–	–
OC(COc1ccc2cc(Br)ccc2c1)CN1CCN(c2ccccn2)CC1 (stereo unspecified)	–	–	–	–	–
C=C(C)COc1ccc(-c2[nH]ncc2Oc2ccc(OC)cc2)c(O)c1	·	·	·	–	·
O=C(C1CCN(c2ccc(N3CCOCC3)nn2)CC1)N1CCN(c2ccc(F)cc2)CC1	·	97	–	–	–
CCC(C)N(CC(=O)Nc1cccc(C)c1C)C(=O)CCl (stereo unspecified)	100	64	–	–	+
CCOC(=O)N1N=C(c2ccccc2)CC1(O)C(C)(F)F (stereo unspecified)	74	–	–	–	–
COc1ccc([N+](=O)[O-])cc1/C=N/Nc1nn[nH]n1	–	–	–	–	–
CCCCCCOc1cccc(N)c1	–	–	–	–	–
CC(NS(=O)(=O)c1ccc(Cl)cc1)C(=O)NCCC1=CCCCC1 (stereo unspecified)	·	–	–	–	–
Cc1cc(C)cc(C(=O)N2CC(C)SC2=Nc2cccc(S(=O)(=O)N(C)C)c2)c1 (stereo unspecified)	·	98	–	–	–
CCc1cc(-c2n[nH]c(=S)n2-c2ccccc2C)cs1	–	–	60	–	–
Cc1ccc(S(=O)(=O)NC(CN2CCOCC2)=NCCNS(=O)(=O)c2ccccc2)cc1	–	–	–	–	–
COc1ccccc1-n1c(SCC(=O)Nc2ccc(Br)cc2)nc(O)cc1=O	·	·	·	–	·
CCN(CC)c1ncccc1C(=O)NCc1cccs1	–	–	–	–	–
Cc1cccc(NC(=O)CCNC(=O)c2ccco2)c1	–	–	–	–	–
SMILES	Insulin prom inh	Lmaj promast	WT yeast gro inh	Insulin prom up	Autophagy HCS
CCCCn1c(/C=N/Nc2nc3ccccc3[nH]2)nc2ccccc21	·	100	–	–	–
C(=N\N(Cc1ccccc1)c1ccccc1)/c1ccco1	–	–	–	–	–
CCC(C)(C)NC(=O)C(c1ccc(C)cc1)N(Cc1ccco1)C(=O)CCC(=O)Nc1nccs1 (stereo unspecified)	–	–	–	–	–
CC1(C)CC(=O)C(C=Nc2cccnc2/N=C/C2=C(O)CC(C)(C)CC2=O)=C(O)C1	·	–	–	–	–
Cc1cc(N/N=C/c2ccccc2O)nc(-c2ccccc2O)n1	–	53	69	–	–
CC(C)CN(CC(C)C)S(=O)(=O)N1CCC(C(=O)NCc2cccs2)CC1	–	–	–	–	–
Cc1cc(Cl)ccc1OCC(=O)NNC(=O)C1CCCO1 (stereo unspecified)	–	–	–	–	–
Cc1cc(C)c(O)c(-c2cc(C(=O)NCc3ccccc3)[nH]n2)c1	–	52	–	–	–
O=C(CCc1ccccc1)Nc1ccc2c(c1)OCCO2	–	–	–	–	–
COc1ccc(-c2c[n+]3c(n2-c2ccccc2)CCCCC3)cc1	·	99	–	?	–
Oc1c(I)cc(Cl)c2cccnc12	–	–	–	·	–
COC(=O)c1sc2nc(C)c([N+](=O)[O-])c(C)c2c1N	·	–	–	·	–
CCc1ccccc1NC(=S)N(CCN1CCOCC1)Cc1ccccc1F	·	–	–	–	–
NC(=O)C1CCN(C(c2ccccc2)c2nnnn2C2CCCC2)CC1 (stereo unspecified)	–	–	–	·	–
